Measurements: PubChem BioAssay (NCI)
Compounds without any hit were thinned out: in the full panel of roughly 83,000, 20% have a hit.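 Each cell line was grown in a 96-well plate and treated with one concentration of compound for 48 hours. Values below 10 were considered active.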 Values without a mark were called inactive. Activity calls are given as the source filed them.

Experiments:
Test in all cases: NCI-60 one-dose screen, 48 h (100 = growth as untreated, 0 = no growth, -100 = all killed)
Conditions in all cases: 10 µM unless noted
[1] = system: DU-145 prostate
[2] = system: K-562 leukemia
[3] = system: MALME-3M melanoma
[4] = system: MDA-MB-231 breast
[5] = system: RXF 393 renal
[6] = system: SF-268 CNS
[7] = system: SF-295 CNS
[8] = system: SF-539 CNS
[9] = system: UACC-257 melanoma
[10] = system: M14 melanoma
[11] = system: HCT-15 colon
[12] = system: HT29 colon
[13] = system: SNB-75 CNS
[14] = system: SNB-19 CNS
[15] = system: U251 CNS
[16] = system: PC-3 prostate
[17] = system: SK-MEL-5 melanoma
[18] = system: UACC-62 melanoma
[19] = system: LOX IMVI melanoma
[20] = system: SK-MEL-28 melanoma

Compound | growth [1] | growth [2] | growth [3] | growth [4] | growth [5] | growth [6] | growth [7] | growth [8] | growth [9] | growth [10] | growth [11] | growth [12] | growth [13] | growth [14] | growth [15] | growth [16] | growth [17] | growth [18] | growth [19] | growth [20]
Cc1[nH]c(C(=O)Nc2ccc(S(=O)(=O)N3CCCCC3)cc2OCCOCCOCCOCCOCCOCCOCCOCCOCCOc2cc(S(=O)(=O)N3CCCCC3)ccc2NC(=O)c2[nH]c(C)c3c2CCCCC3=O)c2c1C(=O)CCCC2 | 47.3% | 19.2% | 3.69% (active) | 11.6% | 47% | 44.3% | 30.8% | 14.1% | -27% (active) | 14% | 30.9% | 4.45% (active) | -2.1% (active) | 33.3% | 24.3% | 28.8% | 14.8% | -32.5% (active) | -75.1% (active) | 35.1%
O=C1Nc2cc(Cl)ccc2/C1=C\c1ccc(OCc2ccccc2)cc1 | 101% | 93.1% | 115% | 104% | 114% | 94.5% | 115% | 94.5% | 116% | 96.2% | 95% | 105% | 73.3% | 103% | 104% | 88.2% | 97.2% | 95.9% | 92.7% | 103%
C[C@@H]1OCC2(CCN(c3cnc(C(=O)Nc4cc(F)cc5cccnc45)cn3)CC2)[C@@H]1N | 77% | 8.84% (active) | 53.1% | 38.9% | 65.4% | 78.9% | 90.8% | 71.7% | 102% | 81.5% | 20.9% | 32.4% | 65.1% | 78.1% | 75.3% | 55.7% | 94.4% | 54% | 44.5% | 70%
C=C1CCc2nc(SCC(=O)O)ccc2N1 | 110% | 98.5% | 104% | 105% | 94.1% | 103% | 104% | 101% | 105% | 94.8% | 99.1% | 109% | 85.1% | 92.7% | 112% | 104% | 101% | 93.2% | 96.9% | 106%
Brc1cccc(-c2cc(-c3ccc4c(c3)OC=CO4)[nH]n2)c1 | 54.8% | 13.6% | 25.6% | 53.2% | 60.2% | 64.6% | 38% | 49.3% | 67.5% | 15.7% | 21.1% | 14% | 27.5% | 48.6% | 29% | 54.1% | 22.8% | 52.2% | 45.6% | 50%
CNC(=O)c1cc(-c2ccc(NC(=S)Nc3cccc(C(F)(F)F)c3)cc2)nc2cccnc12 | 103% | 90.8% | 112% | 96.5% | 107% | 106% | 93.3% | 100% | 104% | 99.3% | 98.2% | 99.7% | 91.2% | 94.7% | 95.3% | 96.1% | 96.2% | 89.9% | 95.3% | 99.9%
CN1CCN(Cc2ccc(NC(=O)c3cncc(C#Cc4cnc5ccc(N6CCOCC6)nn45)c3)cc2C(F)(F)F)CC1 | -84.7% (active) | -0.943% (active) | -86.2% (active) | -56.4% (active) | -77.9% (active) | -62.1% (active) | -84.8% (active) | -90.8% (active) | -29.5% (active) | -74.4% (active) | -53.9% (active) | -71.2% (active) | -46.3% (active) | -20.3% (active) | -92.8% (active) | -7.08% (active) | -95.9% (active) | -62.2% (active) | -93.8% (active) | -76.4% (active)
CCCc1[nH]c(-c2cc(N)ccc2Cl)c2c1C(=O)CCCC2 | 107% | 93.1% | 93.7% | 100% | 102% | 97.3% | 80.8% | 98.3% | 104% | 107% | 90.6% | 104% | 89.2% | 100% | 102% | 85.6% | 98.1% | 82.1% | 107% | 102%
O=C1C(SCc2ccccc2)=C(Cl)CN1c1ccc(Cl)cc1 | 49.5% | 52.9% | 103% | 101% | 107% | 108% | 102% | 97.9% | 97.2% | 78% | 88.6% | 84.5% | 103% | 96.9% | 86.3% | 107% | 99.3% | 93.5% | 5.82% (active) | 88.1%
COc1ccc2[nH]cc(-c3nc(N)nnc3-c3cn(C)c4ccc(Br)cc34)c2c1 | 48.8% | 5.19% (active) | 42.2% | 48.1% | 5.35% (active) | 39.4% | 20.1% | 18.1% | 46.8% | 5.3% (active) | 22% | 2.43% (active) | -4.14% (active) | 30.5% | 20.2% | 24.5% | 15% | 15.9% | 35.4% | 51.3%
CN1CC[C@@H]2[C@@]3(C)CC[C@H](O)C(C)(C)[C@@H]3CC[C@@]2(C)[C@]2(C)CC[C@@]3(CO)CCC(C)(C)C[C@@H]3C12 (stereo not given in full) | 103% | 21.5% | 84.3% | 85% | 77.2% | 96.7% | 104% | 74.9% | 49.1% | 58.6% | 72.7% | 40.3% | 87.7% | 94.5% | 73.9% | 79.6% | 95.6% | 93% | 84.8% | 88%
Cc1ccc2c(n1)C(=O)C(Cl)=C(Nc1ccc(C)c(C)c1)C2=O | 6.17% (active) | 4.14% (active) | 85.4% | 49.3% | 85.7% | 79.1% | 44.7% | 59.9% | 16% | 42.5% | 23.6% | 103% | 87.6% | 56.2% | 71.8% | 45.3% | 6.91% (active) | 49.3% | 0.982% (active) | 58.3%
O=C(N/N=C/c1cc2ccccc2nc1Cl)c1cc(-c2nc3ccccc3[nH]2)nc2ccccc12 | 87.7% | 83.6% | 124% | 99% | 96.2% | 87.8% | 89.7% | 103% | 118% | 109% | 82.9% | 90.3% | 83.2% | 95.3% | 92.2% | 81.6% | 81.9% | 75.1% | 88.9% | 99.2%
COc1cccc(N2CCN(C3=C(Cl)C(=O)c4ncccc4C3=O)CC2)c1 | 59.2% | 7.16% (active) | 61.6% | 85.1% | 64.5% | 84.1% | 110% | 93.8% | 70.2% | 81.7% | 42.3% | 108% | 85.1% | 90.8% | 90.5% | 78.7% | 97.3% | 84.3% | 28.6% | 105%
CCCCc1nc2c(N)nc3ccccc3c2n1Cc1ccc(OC)cc1 | 83.4% | 23.2% | 87.6% | 75.8% | 58.4% | 81.1% | 56.5% | 84.2% | 72% | 67.3% | 58.3% | 32.9% | 66.2% | 76% | 67.9% | 43.5% | 47.3% | 68.2% | 75% | 90.2%
